NS1 function inh: blocks influenza NS1 protein function | Potency, µM (titrated, usually from 46.1 µM), for inactives: at the highest dose activity, positive = more growth | actives 0.4% (n = 270,000); calls by dose curve; further: potency means the concentration at half of the fitted maximal effect; actives are rising curves; nearly all actives have a fitted effect of over 50% in size
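Read-out: OD600 growth recovery of NS1-expressing budding yeast. Cells grown overnight at 30C in -URA glucose medium, washed, resuspended and diluted 1:100 in 2% galactose assay medium, pH 6.0. Same strain lacking NS1 served as positive control.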
Sm TGR block: blocks Schistosoma mansoni thioredoxin glutathione reductase. purified TGR, DTNB reduction, TNB absorbance 405 nm. actives 3% (n = 360,000). Potency, µM (series often up to 114 µM), for inactives: at the highest dose activity change, negative = inhibition, hits mostly inhibitors; further: potency means the concentration at half of the fitted maximal effect; on the % scale 0 is the no-effect control and ±100 the full control effect; nearly all actives have a fitted effect of over 60% in size
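Kinetic colorimetric format: TGR-catalysed, NADPH-driven DTNB reduction monitored via TNB absorbance. Enzyme dispensed at 20 nM; compound exposure 15 min at room temperature before reaction start.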
Pf growth 48h: P. falciparum growth inhibition at 48 hours (one generation); P. falciparum luciferase growth in erythrocytes, 48 h; Potency, µM (titrated, usually from 28.7 µM), without a hit: top-dose activity change, negative = inhibition, hits mostly inhibitors; actives 5.9% (n = 310,000); further: potency means the concentration at half of the fitted maximal effect; on the % scale 0 is the no-effect control and ±100 the full control effect
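Read-out is firefly luciferase luminescence from an integrated reporter in P. falciparum, so falling signal marks reduced parasite growth. Infected erythrocytes were at 2% hematocrit and 0.1% parasitemia (final) in Albumax-supplemented RPMI 1640.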
AMA1-RON2 inh: AMA1-RON2 (P. falciparum) interaction inhibition. actives 0.2% (n = 360,000). Potency, µM (titrated, usually from 58.2 µM), for the others: at the top dose activity change, negative = inhibition, hits mostly inhibitors. AlphaScreen AMA1-biotinylated RON2 peptide binding;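 further: potency means the concentration at half of the fitted maximal effect; 0% = vehicle wells and -100% = peptide control; nearly all actives have a fitted effect of over 45% in size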
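AMA1 (3D7) with his tag at 25 nM final met compounds first, then biotinylated RON2 peptide at 25 nM; detection used donor plus acceptor beads, 10 µg/mL apiece, read by AlphaScreen after 30 min at room temperature.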
Pf growth 96h: inhibits malaria parasite growth, 96 h; P. falciparum luciferase reporter growth, 96 h; Potency, µM (doses to about 28.7 µM), inactives show at the top dose activity change, negative = inhibition, hits mostly inhibitors; actives 6.9% (n = 320,000); further: potency means the concentration at half of the fitted maximal effect; on the % scale 0 is the no-effect control and ±100 the full control effect
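Two-generation exposure (96 h) targets delayed-death phenotype. Reporter parasites carrying integrated firefly luciferase, in red cells at 2% hematocrit and 0.05% parasitemia final, kept at 37 C, 5% CO2; luminescence loss indicates inhibition.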
Flu NS1 inh: influenza NS1 function inhibition validation. shares compounds with NS1 function inh. influenza NS1 function cell assay, 15-point titration. activity change, negative = inhibition, % at 32.9 µM. 1,400 tested, under 10 active. AID 492980; calls by dose curve; further: 0% is about no effect
Flu PR8 replic: influenza virus titer reduction, NS1 project | AID 504647 | virus titer (log TCID50), log10 TCID50 at 5 µM | actives 30% (n = 95) | MDCK infected influenza A/PR/8/34, virus titer TCID50; stronger effect = lower value | shares compounds with NS1 function inh; call rule not given here
* hit, by the source's call; ? = inconclusive; . = not tested or not shown; [ ] = another dose, or the depositor's remark. In the library only some 11% were active in any assay of this set; here they are far more common. Unless noted, the call rests on the fitted dose curve; in most records, active means well fitted curve in the direction sought with a large enough effect; inconclusive means small, poorly fitted or top-dose-only effect, or another doubt; inactive means no such curve, though single readings can be large; an effect the other way counts as inactive or inconclusive.

SMILES	NS1 function inh	Sm TGR block	Pf growth 48h	AMA1-RON2 inh	Pf growth 96h	Flu NS1 inh	others
Cc1cc(C(C)(C)C)c(O)c(C(C)(C)C)c1	5%	3%	10%	-3%	21%	.
CC(C)c1ccc(CCNC(=O)CCNS(=O)(=O)c2ccc(Br)cc2)cc1	.	0%	-16%	39%	?	.
Cc1ccc(S(=O)(=O)N2CC(=NO)C2)cc1	6.3µM*	13%	9%	22%	13µM*	14
O=C(Nc1ccccc1C(=O)O)c1cccc(NS(=O)(=O)c2ccc(Br)cc2)c1	7.9µM*	-7%	31%	-8%	-20%	33
CC(=O)Nc1ccc(Nc2ncnc3ccccc23)cc1	?	9%	98%	.	88%	11	Flu PR8 replic=8.5
CCc1ccccc1OCCCOc1ccc(OC)cc1	2.8µM*	6%	-1%	41%	7%	-38	Flu PR8 replic=8
CC(=O)c1cccc(S(=O)(=O)N2CCN(c3nc4cc(C)cc(C)c4cc3C#N)CC2)c1	10µM*	-31%	?	10%	-24%	0
Cn1nc(C(=O)N2CCOCC2)c([N+](=O)[O-])c1C(=O)N1CCOCC1	0%	-7%	8%	-15%	42%	.
Cc1nc(NC(=O)c2ccccc2)sc1-c1csc(Nc2ccc(Cl)cc2)n1	5µM*	0%	?	.	10µM*	1
Cc1c(Cl)cccc1NC(=O)CSC(C)c1nc2ccccc2c(=O)[nH]1 (stereo not given)	13%	-3%	11%	-12%	?	.
Cc1ccc(-c2ccc(S(=O)(=O)N3CCN(C)CC3)cc2)cc1	11µM*	-3%	1%	-9%	.	-34
COc1ccc(N(CC(=O)NCCSC2CCCCC2)S(=O)(=O)c2ccccc2)c(OC)c1	4µM*	-3%	?	.	9%	-8
Cc1n[nH]c(C)c1S(=O)(=O)N1CCN(c2ccccn2)CC1	-3%	6%	-4%	9%	36%	.
Nc1cc(C(=O)OCC(=O)Nc2cccc(S(=O)(=O)N3CCOCC3)c2)ccc1Cl	.	.	.	-3%	.	.
CN1CCN(CCCNC(=O)c2ccc3c(c2)N(Cc2ccc(F)cc2)CCS3)CC1	2.8µM*	-15%	?	-11%	10µM*	-5
CCc1cccc(-n2c(=O)c3cccnc3n2CC(=O)NCc2ccccc2Cl)c1	.	6%	.	.	.	.
CCc1ccc(NC(=O)CNC(=O)c2cn(-c3ccccc3OC)c(=O)c3ccccc23)cc1	11µM*	10%	.	-12%	?	30	Flu PR8 replic=8.5
CCn1c(SCC(=O)Nc2ccc(OC)cc2)nc2c(c1=O)SCC2	8%	14%	-28%	-1%	?	.
Cc1nc(C)c(C(=O)O)c(-c2cccs2)c1C(=O)O	1%	3%	6%	-4%	32%	.
CC1(c2ccc(OCC#N)cc2)C=C(c2ccc(OCC#N)cc2)n2nc(C(F)(F)F)nc2N1 (stereo not given)	10µM*	-9%	9.3µM*	0%	7.4µM*	?
CC(=O)c1ccc(N2CCN(C(=O)c3cc(-c4ccc5c(c4)OCO5)nc4ccccc34)CC2)cc1	13µM*	6%	6.6µM*	-4%	0%	3	Flu PR8 replic=8
COc1ccccc1-c1nc(SCC(=O)N(C)c2ccccc2)c2c(=O)n(C)c(=O)n(C)c2n1	.	13%	-14%	2%	?	.
CCOCCCNC(=O)C(NC(=O)c1ccc(NC(C)=O)cc1)c1ccc(C)cc1 (stereo not given)	-2%	-1%	-3%	21%	41%	.
O=S1(=O)CCN(C2CCCCCC2)CC1	.	.	.	0%	.	.
Cc1c(N/N=C(\C#N)C(=O)c2ccc(Cl)cc2)c(=O)n(-c2ccccc2)n1C	?	-4%	12µM*	2%	113%	?
SMILES	NS1 function inh	Sm TGR block	Pf growth 48h	AMA1-RON2 inh	Pf growth 96h	Flu NS1 inh	others
C(=N\n1cnnc1SCc1ccccc1)/c1ccco1	1.1µM*	22µM*	33%	-2%	?	-16
CC(=O)c1ccc(N/N=C2/CCCNC2=O)cc1	-3%	-3%	?	11%	-10%	.
COc1ccccc1NC(=O)CN(c1ccc(C)cc1)S(=O)(=O)c1c(C)n[nH]c1C	?	13%	?	?	.	-11
CN(C(=O)COC(=O)CCc1c[nH]c2ccccc12)C(c1ccccc1)c1ccccc1	8.9µM*	13%	12µM*	-24%	10µM*	-14
O=C(O)c1cc(N/N=C/c2ccc(N3CCOCC3)s2)ccc1Cl	11µM*	?	22%	1%	3%	23
COCCNC(=O)Cn1c(=O)n(-c2ccc(C)c(C)c2)c(=O)c2c3c(sc21)CCCCC3	.	0%	.	.	.	.
CC(=O)Nc1ccc(S(=O)(=O)N2C(=O)c3cccc4cccc2c34)cc1	5%	-10%	3%	.	0%	.
COc1ccc2c(c1)CCC/C2=N\Nc1nc(C(=O)NN)cs1	8.9µM*	-3%	10µM*	33%	?	1
S=C(Nc1ccc(Oc2ccc(NC(=S)NC3CCCCC3)cc2)cc1)NC1CCCCC1	11µM*	2%	?	16%[2.32 µM]	0%	-3
Cc1ccc(S(=O)(=O)CCC(=O)OCc2nnc(-c3ccccc3Br)o2)cc1	.	-1%	0%	45%	-10%	.
Cc1cccc(C)c1-n1c(C)cc(/C=N\Nc2ccc([N+](=O)[O-])cn2)c1C	13µM*	-34%	.	?	-51%	-35
Cc1csc(Sc2nc3c(c(=O)[nH]c(=O)n3C)n2Cc2ccccc2Cl)n1	?	0%	-19%	-8%	-9%	.
CN1CCN(C(=O)/C(=C/c2cn(S(=O)(=O)N(C)C)c3ccccc23)NC(=O)c2ccccc2F)CC1	2%	-13%	?	-3%	?	.
Cc1ccccc1-c1nc2ccccc2c(=O)n1/N=C/c1ccccc1[N+](=O)[O-]	3.2µM*	3%	?	-2%	0%	16
O=C(O)CC(CC(=O)Nc1ccc(-n2ccc(C(F)(F)F)n2)cc1)c1ccccc1 (stereo not given)	?	6%	?	-10%	49%	-5
COc1ccccc1[C@@H]1C(c2ccccc2)=NN(c2ccccc2)[C@H]1C(=O)N1CCOC1=O	.	.	.	38%	.	.
O=C(C1=C[C@@H](C2CC2)C[C@@H](OCc2ccc(CO)cc2)O1)N1CCN(Cc2ccccc2)CC1	-6%	4%	?	8%	?	.
COc1ccc(C(=O)N(C)Cc2cnn(Cc3ccccc3)c2)cc1S(=O)(=O)N1CCOCC1	.	-19%	?	-6%	?	.

Source: PubChem
